Unmarked numbers belong to inactive results. Calls of active or inactive are those of the source. Calls come from the whole dose curve.
experiment: qHTS assay to identify small molecule agonists of the estrogen related receptor (ERR) signaling pathway from Tox21 library (AID 1224849); conditions: ERR reporter cell line, ONE-Glo luciferase, 18 h; at 42.5 µM (top of the series); note: nearly all actives have a fitted effect of over 15% in size
Description: National Center for Advancing Translational Sciences [NCATS]
NIH Chemical Genomics Center [NCGC]
U.S. Environmental Protection Agency [EPA]
National Institutes of Environmental Health Sciences [NIEHS]
National Toxicology Program [NTP]
Estrogen related receptors (ERRs), the first orphan nuclear receptors discovered, play an important role in the control of cellular energy metabolism. ERRs are required for high-energy production in response to the environmental challenges. ERR-alpha was also identified as an adverse marker for breast cancer progression; ERR-alpha-positive tumors have a poor prognosis. To screen and to identify environmental compounds that perturb the ERR signaling pathways could provide valuable information for potential therapeutic or preventive measures in the treatment of metabolic disease. For identifying ERR agonists, ERR cell line (provided by NTP) has been used to screen Tox21 10K library.
The ERR cells were dispensed at 2,000 cells/5 ul/well in 1536-well white plates using a Multidrop dispenser. After the assay plates were incubated at a 37 C/5% CO2 incubator for 6 hours, 23 nL of compounds dissolved in DMSO, positive and negative controls or DMSO only was transferred to the assay plate by a pin tool. The plates were incubated at 37 C for 18 hours. 4 ul/well of One-Glo reagent was added into the assay plates using a Flying Reagent Dispenser. After 30-minute incubation at room temperature, the luminescence intensity in the plates was measured using a ViewLux plate reader.
% is set by controls: 0 for no effect and ±100 for the full control effect.

Compound | activity change, positive = activation [%]
Nc1c2ccccc2nc2ccccc12 | -23

same assay, conditions: ERR reporter cell line, ONE-Glo luciferase, 18 h; at 92.4 µM (top of the series)

Compound | activity change, positive = activation [%]
Nc1c2ccccc2nc2ccccc12 | -63.6

same assay, conditions: ERR reporter cell line, ONE-Glo luciferase, 18 h; at 92.4 µM (top of the series) unless noted

Compound | activity change, positive = activation
O=c1[nH]sc2ccccc12 | -73.9%
Oc1ccc2c(c1)-c1ccccc1C2 | -22%
O=C(OC[C@H]1O[C@@H](OC(=O)c2cc(O)c(O)c(OC(=O)c3cc(O)c(O)c(O)c3)c2)[C@H](OC(=O)c2cc(O)c(O)c(OC(=O)c3cc(O)c(O)c(O)c3)c2)[C@@H](OC(=O)c2cc(O)c(O)c(OC(=O)c3cc(O)c(O)c(O)c3)c2)[C@@H]1OC(=O)c1cc(O)c(O)c(OC(=O)c2cc(O)c(O)c(O)c2)c1)c1cc(O)c(O)c(OC(=O)c2cc(O)c(O)c(O)c2)c1 | -16% [at 19 µM]
C=C(C)C(=O)OCC(O)COc1ccc(C(C)(C)c2ccc(OCC(O)COC(=O)C(=C)C)cc2)cc1 (stereo not given) | -80.3%
CSc1ccc(/C=C2/C(C)=C(CC(=O)O)c3cc(F)ccc32)cc1 | -7.17% [at 42.5 µM]
CN(C)[C@@H]1C(=O)C(C(N)=O)=C(O)[C@@]2(O)C(=O)C3=C(O)c4c(O)ccc(Cl)c4[C@@H](O)[C@H]3C[C@@H]12 | -10.9% [at 42.5 µM]
CC(C)=CCOc1ccc(/C=C/C(=O)c2ccc(OCC=C(C)C)cc2OCC(=O)O)cc1 | -23.7% [at 42.5 µM]
CCCCCCCCCCCCCCCC[N+](C)(C)CCN(Cc1ccc(OC)cc1)c1ncccn1 | -53.6% [at 42.5 µM]
N=C1C=CC(=C(c2ccc(N)cc2)c2ccc(N)cc2)C=C1 | -66.1%
COc1ccc(-c2ccc3cc(C(=O)O)ccc3c2)cc1C12CC3CC(CC(C3)C1)C2 | -10.4% [at 42.5 µM]
CC[C@@]1(O)C(=O)OCc2c1cc1n(c2=O)Cc2cc3c(CN(C)C)c(O)ccc3nc2-1 | -50.2% [at 42.5 µM]
CCCCCCCC[N+](CCCCCCCC)(CCCCCCCC)CCCCCCCC | -81.8%
C[C@@H]1C[C@H]2[C@@H]3CCC4=CC(=O)C=C[C@]4(C)[C@@]3(Cl)[C@@H](O)C[C@]2(C)[C@@]1(OC(=O)c1ccco1)C(=O)CCl | -51.1% [at 42.5 µM]
COc1cccc2c1C(=O)c1c(O)c3c(c(O)c1C2=O)C[C@@](O)(C(=O)CO)C[C@@H]3O[C@H]1C[C@H](N)[C@H](O[C@@H]2CCCCO2)[C@H](C)O1 | -55.4% [at 42.5 µM]
Oc1c(Cl)cc(Cl)c2cccnc12 | -66% [at 42.5 µM]
Cc1cccc2c1cc1ccc3cccc4ccc2c1c34 | 35.4% (active)
O=C(NO)C1(NS(=O)(=O)c2ccc(Oc3ccc(F)cc3)cc2)CCOCC1 | -35.1%
CC(C)CCCCCCCCCCCCCCC(=O)O | -17%
CN(C)[C@@H]1C(=O)C(C(N)=O)=C(O)[C@@]2(O)C(=O)C3=C(O)c4c(O)cccc4C[C@H]3C[C@@H]12 | -27.8% [at 42.5 µM]

Compound | activity change, positive = activation
CCCCCCCCCCn1cc[n+](CCCCCCCCCC)c1C | -74.4%
O=C1Cc2cc(CCN3CCN(c4nsc5ccccc45)CC3)c(Cl)cc2N1 | -35.7% [at 42.5 µM]
CN1CCC(Nc2ncc3ncnc(Nc4ccc(F)c(Cl)c4)c3n2)CC1 | -30.3% [at 42.5 µM]
CC/C(=C(\c1ccc(O)cc1)c1ccc(OCCN(C)C)cc1)c1ccccc1 | -78.4%
CN(C)c1ccc(C2(c3ccc(N(C)C)cc3)OC(=O)c3cc(N(C)C)ccc32)cc1 | -13.6%
Cc1cc(O)c(Cl)c(C)c1Cl | 1.15%
N/C(=N\N=C\c1ccc(Cl)cc1)N/N=C/c1ccc(Cl)cc1 | -44.1% [at 42.5 µM]
Clc1ccc2cc3ccccc3cc2c1 | 8.76%
O=[N+]([O-])c1cc(Cl)c(Cl)c(Cl)c1Cl | -25.7%
CCCCCCCCCCCCCCCC(=O)OC[C@H](O)[C@H]1OC(=O)C(O)=C1O | -29.6%
CCCCCCCCCCCCCCCCCC[N+](C)(C)Cc1ccccc1 | -81%
OC1(c2ccc(Cl)c(C(F)(F)F)c2)CCN(CCCC(c2ccc(F)cc2)c2ccc(F)cc2)CC1 | -71.9% [at 42.5 µM]
CCC1=C[C@@H]2CN(C1)Cc1c([nH]c3ccccc13)[C@@](C(=O)OC)(c1cc3c(cc1OC)N(C)[C@H]1[C@@](O)(C(=O)OC)[C@H](OC(C)=O)[C@]4(CC)C=CCN5CC[C@]31[C@@H]54)C2 | -48.8% [at 42.5 µM]
[O-][n+]1ccccc1SSc1cccc[n+]1[O-] | -64% [at 19 µM]
Fc1ccc(C(c2ccc(F)cc2)N2CCN(C/C=C/c3ccccc3)CC2)cc1 | -51.3% [at 42.5 µM]
[Cl][Au]([Cl])[Cl] | -67.4%
COc1ccc(CN2CCN(C(c3ccc(F)cc3)c3ccc(F)cc3)CC2)c(OC)c1OC | -66.6% [at 42.5 µM]
COc1cccc(N)c1 | -25.2%
Cc1onc(-c2c(Cl)cccc2Cl)c1C(=O)N[C@@H]1C(=O)N2[C@@H]1SC(C)(C)[C@@H]2C(=O)O | -4.23% [at 42.5 µM]

— PubChem BioAssay (Tox21)
